TRPM1 prom inh – inhibitors of MITF-dependent TRPM1 promoter reporter, primary screen, cell-based, SK-MEL-5, single point, luciferase; SK-MEL-5 TRPM1 promoter luciferase, 24 h; inhibition, % at 12.5 µM; 330,000 compounds, 0.83% hits; AID 488899, 2010;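 active means mean inhibition across replicates of 60% or more, whatever share of single replicates reaches that level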
TWEAK-Fn14 inh – inhibitors of TWEAK-Fn14 signaling, primary screen, luciferase reporter cells, uHTS. TWEAK-stimulated Fn14 reporter cells, luciferase luminescence, 8 h. 360,000 compounds, 2% hits. AID 1159606, 2016. inhibition, % at 10 µM; in the data active means inhibition above about 50%
LMP1 NFkB inh – EBV LMP1-driven NF-kappaB luciferase reporter inhibitors, primary screen, cell-based, luminescence, single point. LMP1-induced NF-kappaB luciferase reporter cells. inhibition, % at 12.5 µM. 350,000 compounds, 0.69% hits. AID 504558, 2011; in the data active means inhibition above about 41%;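 further: 0% = neutral control wells and 100% = reference inhibitor control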
MITF TRPM1 HTS – activators of MITF-driven TRPM1 promoter reporter, primary screen, cell-based, SK-MEL-5, luciferase, single point; 300,000 compounds, 0.75% hits; activation, % at 12.5 µM; SK-MEL-5 TRPM1-promoter luciferase, 24 h; % of positive control, neutral wells = 0;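 active means mean activation of at least 80% with every replicate also reaching 80%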;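 further: 0% = neutral control wells and 100% = parthenolide positive control wells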
LGR2 antag – inhibitors of bursicon-induced LGR2 CRE-luciferase signal, primary screen, cell-based, HEK293, CRE-luciferase reporter, bursicon stimulation. bursicon-stimulated, 4 h. 380,000 compounds, 0.35% hits. inhibition, % at 9.99 µM;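 active means drop in luminescence signal, shown as inhibition above about 50% in the replicate tests, limit read from the data, passing the limit was not always enough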;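 further: agonist challenge used bursicon conditioned medium at about half maximal strength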
TROY NFkB inh – inhibitors of TROY-driven NF-kB signaling, primary screen, Q293 LMP1-TROYcd cells, NF-kB luciferase, uHTS | AID 1347056, 2019 | 360,000 compounds, 0.98% hits | Q293 LMP1-TROYcd NF-kB luciferase reporter, 4 h | inhibition, % at 10 µM;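 active means compounds whose plate-normalised and pattern-corrected inhibition of the luciferase reporter signal at the single screening dose is 50% or more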
* marks the source's active call; other numbers are inactive results; ? = inconclusive; · = no result shown. Shown are actives, neighbours in structure and some others; about 3% of the full set was active somewhere.

SMILES	TRPM1 prom inh	TWEAK-Fn14 inh	LMP1 NFkB inh	MITF TRPM1 HTS	LGR2 antag	TROY NFkB inh
Cn1c(-c2cc3ccccc3oc2=O)nc2ccccc21	-225	-16	-25	78	-23	-24
COc1cnc(-c2ccccn2)nc1NC(C)C	66*	-21	-7	-66	17	10
COc1ccccc1N(C)S(=O)(=O)c1ccc(C(=O)OCC(=O)NCCC2=CCCCC2)cc1	17	54*	-1	-21	8	31
O=C(COC(=O)c1ccccc1[N+](=O)[O-])c1ccc2c(c1)OCO2	-54	78*	-14	55	85*	78*
c1ccc(COc2ccc(Nc3ncnc4nc[nH]c34)cc2)cc1	-78	1	-36	82*	-53	-17
COC(=O)c1ccc(N2CCC(c3cc(-c4ccc(OC)cc4)n[nH]3)CC2)c([N+](=O)[O-])c1	5	25	-10	0	·	9
CC(CCc1ccccc1)NC(=O)COC(=O)c1ccc(S(C)(=O)=O)c([N+](=O)[O-])c1 (centres undefined)	-9	71*	-1	8	38	70*
CCN(CC(=O)Nc1ccc2c(c1)OCCO2)C(=O)c1ccc(Cl)cc1Cl	-105	-46	-32	109*	-98	-49
Cc1noc(C)c1NC(=O)N(C)C[C@H]1Oc2ncc(C#CC(C)C)cc2C(=O)N([C@@H](C)CO)C[C@@H]1C	·	·	·	·	-9	·
CC(=O)c1c(C)[nH]c(C(=O)OCC(=O)Nc2ccc(C)cc2[N+](=O)[O-])c1C	-3	63*	-2	5	1	41
COC(=O)C1(C)Nc2ccccc2C(=O)N1c1ccccc1OC (centres undefined)	-3	-10	4	4	12	2
CC(Nc1nc(-c2ccc3c(c2)NC(=O)CO3)cs1)c1ccccc1 (centres undefined)	-28	-3	-8	33	-58	9
Cc1ccc(C(=O)NCCc2ccccc2)cc1	38	97*	57*	·	·	67*
c1ccc(-c2noc(COc3ccc4c(c3)OCO4)n2)cc1	-95	-13	-58	97*	·	-47
CNC(=O)CC1C(=O)N(c2ccc(Cl)cc2)C(=S)N1NC(=O)c1cccc(F)c1 (centres undefined)	5	9	-10	-5	-5	-12
CO[C@@H]1CN(C)C(=O)c2ccc(NC(=O)c3cccc(F)c3)cc2OC[C@H](C)N(C)C[C@H]1C	·	·	·	·	-2	·
O=C(NCCc1csc(-c2cccnc2)n1)c1ccccc1	-17	-9	1	15	10	-8
COc1ccc(/C=N/NC(=S)Nc2cccc(C(=O)O)c2)cc1OC	26	76*	15	-25	82*	19
O=C(Nc1cc(S(=O)(=O)N2CCCCC2)ccc1O)c1ccccc1NS(=O)(=O)c1ccc(F)cc1	5	15	-8	-3	1	43
CCN(CC)c1ccc2c(c1)oc(=O)c1c(Cl)cc(=O)oc12	80*	76*	-12	-80	·	-44
COc1cccc(C(=O)Nc2cc(C(=O)NCCc3ccccc3)ccc2Cl)c1	-41	-26	-19	44	-33	-76
OC[C@@H]1CN(Cc2ccc(-c3ccccc3)cc2)C[C@H](n2cnc3c(NC4CCC4)ncnc32)O1	·	59*	·	·	9	36
O=C(N/N=C\c1cc(Cl)ccc1O)c1ccc(S(=O)(=O)N2CCCCC2)cc1	66*	-23	23	-66	22	26
C[C@H](CO)N1C[C@H](C)[C@H](CN(C)S(=O)(=O)c2ccccc2)OCCCC[C@H](C)Oc2ccc(NS(C)(=O)=O)cc2C1=O	·	·	·	·	-5	·
CCN(CC(=O)Nc1ccc2c(c1)OCCO2)C(=O)c1cc(Cl)nc2ccccc12	0	14	32	6	4	-15
SMILES	TRPM1 prom inh	TWEAK-Fn14 inh	LMP1 NFkB inh	MITF TRPM1 HTS	LGR2 antag	TROY NFkB inh
COC(=O)c1cc2n(n1)CCN(Cc1ccccc1Cl)C2=O	-8	-6	70*	7	·	-11
CC(C)c1cn(CC[C@H]2CC[C@H](NC(=O)C3CCCC3)[C@@H](CO)O2)nn1	·	·	·	·	1	·
COC(=O)C(NS(=O)(=O)c1ccc(C)cc1)c1ccccc1 (centres undefined)	-3	-1	-9	5	10	1
COc1cc(/C=C2\NC(=S)NC2=O)ccc1OCc1cccc(C(=O)O)c1	-30	-20	11	22	18	-20
COCC(=O)Nc1ccc2c(c1)[C@@H]1C[C@@H](CC(=O)NCc3ccccc3OC)O[C@H](CO)[C@@H]1O2	·	·	·	·	-1	·
CO[C@H]1CN(C)C(=O)c2ccc(NC(=O)NC(C)C)cc2OC[C@@H](C)N(Cc2cncnc2)C[C@H]1C	·	·	·	·	-8	·
CC1=NN(c2nc(-c3ccccc3)cs2)C(=O)C1	6	66*	1	-10	·	55*
Cc1cc(N2CCOCC2)ccc1/C=C\[N+](=O)[O-]	59	70*	-8	-57	·	50*
O=C(Nc1ccccc1)N1CC(=O)N2[C@H](CO)[C@H](c3ccc(C#Cc4cccnc4)cc3)[C@@H]2C1	·	·	·	·	29	·
O=C1N=C(N2CCC(Cc3ccccc3)CC2)S/C1=C/c1cn[nH]c1-c1ccccc1	7	77*	1	·	·	47
COc1ccc(-c2csc(Nc3ccccc3)n2)cc1	-62	19	-39	65	1	16
CCOC(=O)c1c(CSC(=N)N)n(-c2ccccc2)c2cc(Br)c(OC(C)=O)cc12	·	-103	-48	?	63*	21
O=[N+]([O-])c1cccc(CNc2ccc3c(c2)CCC3)c1	-15	-29	-14	14	-45	-25
Cc1ccc(-c2nc(=S)c3c(n2CCN2CCOCC2)CC(C)(C)OC3)cc1	-2	21	-2	3	3	52*
S=C(c1ccc(-c2ccc(Cl)cc2)o1)N1CCCCC1	-80	12	-59	83*	5	2
O=C(Nc1nc(-c2cccs2)cs1)c1ccc([N+](=O)[O-])o1	86*	35	-22	-86	-1	-19
c1ccc(-c2csc(Nc3ccc4c(c3)OCCO4)n2)cc1	-22	45	-100	23	·	58*
CCC(=O)N1N=C(c2cccs2)CC1c1ccc(C)cc1 (centres undefined)	-6	-1	4	11	2	-13
CN1C(=O)CC(c2ccco2)Sc2ccccc21 (centres undefined)	7	2	-3	-6	-30	-32
CCc1ccc2nc(N(CCCN(C)C)C(=O)c3ccc(S(=O)(=O)N(C)C4CCCCC4)cc3)sc2c1	96*	-30	-5	-95	-5	-22
Cc1cc(C(=O)Nc2cccc3c2O[C@H](CN(C)Cc2ccc4c(c2)OCO4)[C@H](C)CN([C@@H](C)CO)C3=O)n(C)n1	·	·	·	·	-5	·
C[C@@H]1CN([C@H](C)CO)S(=O)(=O)c2ccc(-c3cccc(F)c3)cc2O[C@H]1CN(C)C(=O)C1CC1	·	·	·	·	14	·
CC[n+]1ccccc1/C=C/c1ccc(N(C)C)cc1	42	38	9	-37	31	26

Assay outcomes from PubChem BioAssay.
